From PubChem BioAssay
An excerpt weighted towards active compounds, which were near 6.9% of everything screened.
NS3h inh CB = blocks HCV NS3 helicase binding to DNA; NS3h Cy5-dT15 DNA binding, fluorescence polarization; inhibition, % at 100 µM; 16,000 tested, 1.6% active;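 active = inhibition above the average over every tested compound plus 3 SD, cut at about 40% in these data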
Cy5 interf NS3h = enhances or quenches Cy5 fluorescence in NS3h assay | Cy5-dT15 DNA with NS3h, fluorescence interference; actives lie on both sides; signal over control mean, under 1 quenches | fluorescence interference ratio at 100 µM | 16,000 tested, 6% active;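 active = compound fluorescence over control fluorescence at most 0.8, a quencher, or at least a set upper limit, an enhancer; inactive = ratio between 0.8 and the set upper limit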
Hits are given with their value; . = inactive.

SMILES	NS3h inh CB	Cy5 interf NS3h
O=C1NN(c2ccccc2)C(=O)/C1=C/c1cc([N+](=O)[O-])c(Cl)cc1Cl	.	.
COc1ccc(CCNC(=O)/C(=C/c2ccc(C(C)C)cc2)NC(=O)c2ccccc2)cc1OC	.	.
C/C(=N/N=C(\C)c1cccs1)C1C(=O)c2ccccc2C1=O	.	.
CCC1=NN2C(=N)/C(=C/c3ccc(-c4cccc([N+](=O)[O-])c4)o3)C(=O)N=C2S1	.	.
CN1C(=O)/C(=C/c2ccccc2F)SC1=S	.	.
COc1cc(/C=C/c2[nH]c(=O)[nH]c(=O)c2[N+](=O)[O-])cc(Br)c1OCc1ccccc1	.	.
CCc1ccc(N2C(=O)NC(=O)/C(=C\c3cc(Cl)c(OCC(=O)O)c(Cl)c3)C2=O)cc1	.	.
CCOc1ccc(N(CC(=O)N2CCOCC2)S(C)(=O)=O)cc1	.	0.75
CC1=C(C(=O)OC(C)C)C(c2ccsc2)C2=C(CCCC2=O)N1 (configuration not stated)	.	.
O=C(NCCCN1CCOCC1)/C(=C/c1ccc(-c2cccc([N+](=O)[O-])c2)o1)NC(=O)c1ccccc1	.	.
COc1cc(/C=N\n2nnnc2N)ccc1OCc1c(C)no[n+]1[O-]	.	.
CC(C)CC(NC(=O)c1ccco1)C(=O)O (configuration not stated)	.	.
C=CCOc1ccc(/C=C/C(=O)c2ccc(Br)cc2)cc1	.	.
COCCOC(=O)c1c(C)oc2ccc(OCc3cccc(Cl)c3)cc12	.	0.79
CC1CCCN(C(=O)c2ccccc2)C1 (configuration not stated)	.	0.79
COc1cc(C(=O)NCc2ccc(C)cc2)c([N+](=O)[O-])cc1OC	.	0.69
CCOc1cc(/C=C2\SC(=S)N(CC(C)C)C2=O)ccc1O	.	0.78
Cc1ccc(/C=N\N=C/c2ccc(C)cc2)cc1	.	.
COc1ccc(/C=c2\oc3cccc4c(OC)ccc(c2=O)c34)cc1OC	.	.
O=C1NC(=O)N(c2ccccc2)C(=O)/C1=C\c1cccc(OCc2ccccc2F)c1	.	.
CC(NC(c1ccccc1)(c1ccccc1)c1ccccc1)C(=O)O (configuration not stated)	.	0.61
COc1ccc(C(=O)NCc2ccncc2)cc1[N+](=O)[O-]	.	.
COC(=O)c1c(NC(=O)COc2ccc(C)cc2Br)sc2c1C(C(=O)OC)CC2 (configuration not stated)	.	.
CCc1ccc(S(=O)(=O)Nc2cc(-c3c(O)ccc4ccccc34)c(O)c3ccccc23)cc1	.	0.78
Cc1cc(C)nc(N=C(N)Nc2ccc(Cl)cc2C(=O)c2ccccc2)n1	.	0.79
SMILES	NS3h inh CB	Cy5 interf NS3h
CC(NC(=O)c1cccc2ccccc12)C(=O)O (configuration not stated)	.	.
Cc1ccc(-c2cc(C(F)(F)F)n3ncc(C(=O)N(C)Cc4ccccc4)c3n2)cc1	.	0.61
O=C(O)CN1C(=O)/C(=C\c2ccc(OC(=O)c3ccc(Cl)cc3Cl)cc2)SC1=S	.	.
CS(=O)(=O)N1CCN(C(=O)COc2ccccc2)CC1	.	.
NS(=O)(=O)c1ccc(-c2ccc(/C=C3/C(=O)NN(c4cccc(Cl)c4)C3=O)o2)cc1	.	.
CCOC(=O)C1=C(C)NC(C)=C(C(=O)OC)C1c1cc(Cl)cc(Cl)c1OC (configuration not stated)	.	0.79
CC1CCN(C(=O)c2ccc(I)cc2)CC1	.	.
O=C(CCN1C(=O)/C(=C/c2ccc(Cl)cc2)SC1=S)Nc1nccs1	.	.
COc1ccc(C(=O)/C=C/Nc2cc(Cl)cc(Cl)c2)cc1	.	.
O=C(NC(=S)Nc1nc(-c2ccccc2)cs1)c1ccc(Cl)cc1	.	.
O=C(NC(CO)C(O)c1ccc([N+](=O)[O-])cc1)c1ccc2ccccc2n1 (configuration not stated)	.	0.62
Cc1ccc(-c2cc(C(F)(F)F)n3ncc(C(=O)N4CCN(c5ccc(F)cc5)CC4)c3n2)cc1	.	0.61
O=C1C(=O)N(c2ccccn2)C(c2cccc(Cl)c2)C1=C(O)c1ccc(Cl)cc1 (configuration not stated)	.	.
O=C(CCCN1C(=O)c2ccccc2C1=O)Nc1ccccc1C(=O)N1CCOCC1	.	.
O=C(NCCN1CCN(Cc2ccccc2)CC1)C(=O)Nc1ccc(Cl)cc1	.	.
O=C(O)CCCCCN1C(=O)C(=O)C(=C(O)c2ccc(F)cc2)C1c1ccc(Cl)cc1 (configuration not stated)	.	.
O=C1C(=Cc2cccc(Cl)c2)C(=O)c2ccccc21	.	.
COC(=O)C(=Cc1cc(Br)c(OCc2ccc([N+](=O)[O-])cc2)c(OC)c1)C(=O)OC	.	0.75
O=C1C2C(c3ccccc3Cl)OC3(C(=O)c4ccccc4C3=O)C2C(=O)N1c1ccccc1C(F)(F)F (configuration not stated)	.	.
N/C(=N/OC(=O)c1ccccc1Br)c1ccc(Cl)cc1	.	.
COc1ccc2c(=O)cc(C(Cl)(Cl)Cl)oc2c1	.	0.65
